target: Serine/threonine-protein kinase PAK 6 (Homo sapiens) (UniProt Q9NQU5); details: at 0.1 µM
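Note: mean PAK6 inhibition reported from the GSK PKIS screen.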

Sequence of Serine/threonine-protein kinase PAK 6 (Homo sapiens) (Q9NQU5 whole entry, looked up): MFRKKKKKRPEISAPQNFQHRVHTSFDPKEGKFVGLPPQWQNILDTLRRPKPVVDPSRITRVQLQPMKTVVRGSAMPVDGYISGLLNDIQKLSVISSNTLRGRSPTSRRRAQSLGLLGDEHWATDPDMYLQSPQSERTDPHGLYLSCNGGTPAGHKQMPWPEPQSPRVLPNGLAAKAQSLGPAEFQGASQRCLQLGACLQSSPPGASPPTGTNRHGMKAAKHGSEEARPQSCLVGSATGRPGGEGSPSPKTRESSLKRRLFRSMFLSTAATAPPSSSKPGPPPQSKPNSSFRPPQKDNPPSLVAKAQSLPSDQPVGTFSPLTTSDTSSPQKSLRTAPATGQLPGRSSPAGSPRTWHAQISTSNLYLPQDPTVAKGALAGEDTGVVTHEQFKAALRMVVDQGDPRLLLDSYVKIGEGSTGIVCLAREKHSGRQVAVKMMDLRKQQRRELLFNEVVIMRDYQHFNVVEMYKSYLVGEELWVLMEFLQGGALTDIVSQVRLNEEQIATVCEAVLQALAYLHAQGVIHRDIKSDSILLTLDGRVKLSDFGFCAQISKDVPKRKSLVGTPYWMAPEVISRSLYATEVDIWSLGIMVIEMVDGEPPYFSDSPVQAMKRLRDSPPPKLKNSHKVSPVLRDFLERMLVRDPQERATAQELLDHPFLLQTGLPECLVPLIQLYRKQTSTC

First: CN(c1ccc(NC(=O)Nc2c(Cl)cccc2Cl)cc1)c1ccnc(Nc2cccc(CS(C)(=O)=O)c2)n1
Second: CN1CCN(CCCNc2nc3ccc(Oc4ccc(NC(=O)Nc5cc(C(F)(F)F)ccc5F)cc4)cc3[nH]2)CC1
The inhibition of the first is higher: 7.14% for the first, -3.01% for the second.

First: COc1ccc(C2=C(N3CCc4ccccc43)C(=O)NC2=O)cc1
Second: c1ccc(-c2n[nH]cc2-c2ccnc(-c3ccc(OCCN4CCOCC4)cc3)c2)nc1
The inhibition of the first is lower: 3.36% for the first, 7.57% for the second.

Going from `NS(=O)(=O)c1ccc(Nc2cc(-c3ccc(O)c(F)c3)n[nH]2)cc1` to `CCS(=O)(=O)c1ccc(OC)c(Nc2ncc(-c3ccccc3Cl)o2)c1`, the inhibition falls from 1.44% to -6.91%.

First: COc1cc2ncn(-c3cc(OCCc4ccccc4)c(C(N)=O)s3)c2cc1OC
Second: COc1cc(Nc2ncc3c(C)nc(-c4cccc(Oc5ccccc5)c4)n3n2)cc(OC)c1OC
The inhibition of the first is higher: 1.18% for the first, -2.06% for the second.

Compared with `CCc1ccc(Oc2nccc(-c3c(-c4ccc(F)cc4)ncn3C3CCNCC3)n2)cc1`, `COc1cc(Nc2ncc3c(C)nc(-c4cccc(C(F)(F)F)c4)n3n2)cc(OC)c1OC` is higher in inhibition: -5.49% for the first, -0.28% for the second.
